The values that follow come from the supplement of paper PMC11026393.

In the assay the test system is SH-SY5Y. Description: difference in mean normalized H2B-mRuby nuclear fluorescence intensity relative to DMSO control (normalized intensity difference (DMSO = 0)); higher = stronger increase in transgene reporter fluorescence. The settings on record: 24 h. The method, then: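 Cancer cell lines stably expressing H2B-mRuby2 from a lentiviral PGK promoter were treated with each drug for 24 h and imaged on a Leica DMI8 (ex 541-551 / em 565-605 nm). Nuclei were segmented in CellProfiler. The value is the difference in mean per-nucleus normalized H2B-mRuby intensity versus DMSO-treated cells (about 3 repeats x 4 fields). Doxorubicin is itself fluorescent. Dasatinib is in nM.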

For `COc1cc2ncnc(Nc3ccc(F)c(Cl)c3)c2cc1OCCCN1CCOCC1` (concentration unit: uM), the difference (concentration: 1) was 0.0355; the difference (concentration: 2.5) was 0.0288; the difference (concentration: 5) is 0.0297; the difference (concentration: 10) came out at 0.0546; the difference (concentration: 20) was 0.086.
Consider `COc1cc([C@@H]2c3cc4c(cc3[C@@H](O[C@@H]3O[C@@H]5CO[C@@H](C)O[C@H]5[C@H](O)[C@H]3O)[C@H]3COC(=O)[C@H]23)OCO4)cc(OC)c1O` (concentration unit: uM), for which the difference (concentration: 1) was found to be 0.0162; the difference (concentration: 2.5) was 0.042; the difference (concentration: 5) was 0.0775; the difference (concentration: 10) is 0.0738; the difference (concentration: 20) was found to be 0.0983.
For `Nc1ncn([C@@H]2O[C@H](CO)[C@@H](O)[C@H]2O)c(=O)n1` (concentration unit: uM) the same measures were 0.0451, 0.0373, 0.0486, 0.0991 and 0.0901.
`Cc1[nH]c2ccccc2c1CCNCc1ccc(/C=C/C(=O)NO)cc1` (concentration unit: nM) gave a difference (concentration: 10) of 0.13; a difference (concentration: 50) of 0.783; a difference (concentration: 100) of 1.09; a difference (concentration: 250) of 1.19; a difference (concentration: 500) of 1.16.
Turning to `COc1cccc2c1C(=O)c1c(O)c3c(c(O)c1C2=O)C[C@@](O)(C(=O)CO)C[C@@H]3O[C@H]1C[C@H](N)[C@H](O)[C@H](C)O1` (concentration unit: nM), the difference reads like this: (concentration: 25) -0.0232; (concentration: 100) 0.0095; (concentration: 250) 0.0862; (concentration: 1000) 0.155; (concentration: 2500) 0.202.
For `Cc1nc(Nc2ncc(C(=O)Nc3c(C)cccc3Cl)s2)cc(N2CCN(CCO)CC2)n1` (concentration unit: nM) the same measures were 0.0391, 0.111, 0.137, 0.178 and 0.156.
